Here are results for four molecules from PubChem BioAssay.

The nature of experiment [1]: small molecules captured by biotinylated probe aFSTL3 – biochemical, small-molecule microarray, fluorescence 635/667, stem cell growth factor project, primary screen (AID 1064).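 Note: measures binding of the biotinylated anti-FSTL3 antibody to printed compounds.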 Particulars: higher = more signal.
Experiment [2] can be described thus: binders from COS7 lysate, DM2A8 probe, primary screen, torsin A project, cell lysate, small-molecule microarray, fluorescence 635/667 (AID 1065). The settings on record: higher = more signal, COS7 lysate expressing mutant human TOR1A.
A short description of experiment [3]: small molecules captured by biotinylated probe aFGF2 – biochemical, small-molecule microarray, fluorescence 635/667, stem cell growth factor project, primary screen (AID 1067).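 Note: measures binding of biotinylated aFGF2 protein to printed compounds on slides; z-score merges feature fluorescence and signal-to-noise across triplicate slides.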 The settings on record: higher = more signal.
Experiment [4] is described as follows: small molecules captured by biotinylated probe aFGF10 – biochemical, small-molecule microarray, fluorescence 635/667, stem cell growth factor project, primary screen (AID 1071).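 Note: score merges 667 nm spot intensity and signal to noise from triplicate slides.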 The settings on record: higher = more signal.
For experiment [5], the target named is Neurogenic locus notch homolog protein 2 (Homo sapiens) (UniProt Q04721). Description: small molecules binding Notch2 protein – biochemical, small-molecule microarray, 635 nm fluorescence, stem cell growth factors, primary screen (AID 1073). Particulars: higher = more signal.
Experiment [6] addresses Pro-neuregulin-1, membrane-bound isoform (Homo sapiens) (UniProt Q02297). Description: small molecules binding neuregulin-1 protein – biochemical, small-molecule microarray, fluorescence 635/667, psychiatric disease protein project, primary screen (AID 1075).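 Note: score combines 667 nm spot fluorescence with signal to noise.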 The settings on record: NRG1 binding, 635 nm fluorescence, higher = more signal.
Experiment [7] relates to Neuregulin-1 EGF-like domain. The experiment can be described thus: small molecules binding NRG1 EGF domain – biochemical, small-molecule microarray, 635 nm fluorescence, primary screen (AID 1081).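 Note: binding of the protein to compounds printed on small-molecule microarray slides.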 The settings on record: higher = more signal.
Experiment [8] can be described thus: FRG1 expression reporter modulators in myotubes – cell-based, C2C12 myotubes, firefly/Renilla luciferase, luminescence, FRG1 inhibition for FSHD, primary screen (AID 1084). Particulars: FRG1 promoter luciferase, higher = more signal, called active from +8 up or from −8 down.
Experiment [9] can be described thus: small molecules captured by biotinylated probe aFST – biochemical, small-molecule microarray, fluorescence 635/667, stem cell growth factor project, primary screen (AID 1086).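 Note: score merges 667 nm fluorescence with signal-to-noise of each printed compound spot.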 Particulars: higher = more signal.
The nature of experiment [10]: binders of probe aHhip on microarray, primary screen, stem cell growth factor project, biochemical, small-molecule microarray, fluorescence 635/667 (AID 1087).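 Note: score merges spot fluorescence at 667nm with spot signal to noise ratio.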 The settings on record: higher = more signal.
Experiment [11] has as its system PRMT1 (protein arginine N-methyltransferase 1). Description: small molecules binding arginine methyltransferase PRMT1 – biochemical, small-molecule microarray, 635 nm fluorescence, primary screen (AID 1088).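 Note: binding of Prmt1 protein to compounds spotted on small-molecule microarray slides.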 Particulars: higher = more signal.
Experiment [12] is described as follows: growth effects on S. cerevisiae YJM789 – YJM789 clinical isolate, OD600, 24 h, basal, primary screen (AID 1089).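 Note: growth of clinical yeast isolate S. cerevisiae YJM 789 seeded 1000 cells per well; test concentration not given here.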 The settings on record: higher = more signal, called active from +8 up or from −8 down.
Experiment [13] can be described thus: S. pombe growth modifiers, basal conditions – strain 972, OD600, 24 h, no modulator, primary screen (AID 1090).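 Note: basal condition with compound alone and no growth modifier present; test concentration not given here.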 Particulars: S. pombe 972 growth, higher = more signal, called active from +8 up or from −8 down.
A short description of experiment [14]: budding yeast growth modifiers under rapamycin – strain BY4716, OD600, 96 h, primary screen (AID 1091). Note: test concentration not given here. Particulars: S. cerevisiae BY4716 + rapamycin, higher = more signal, called active from +8 up or from −8 down.
Experiment [15] has as its target Torsin-1A-interacting protein 2 (Homo sapiens) (UniProt Q8NFQ8). Description: small molecules binding lysate-expressed LULL1 – cell lysate, human LULL1 lysate, 635/667 nm fluorescence, primary screen (AID 1092).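 Note: probe is lysate of COS7 cells overexpressing human LULL1; score merges per-feature 667 nm fluorescence with signal-to-noise.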 The settings on record: small-molecule microarray, hLULL1 lysate binding, 635 nm fluorescence; higher = more signal.
Experiment [16] in a line: optical density change of DRC41 E. coli – strain DRC41, OD650, 24 h, E. coli filamentation project, primary screen (AID 1093).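 Note: MC1000 strain lacking acrAB efflux and sulA so SOS filamentation is blocked; test concentration not given here.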 Particulars: E. coli DRC41 growth, higher = more signal, called active from +8 up or from −8 down.
The nature of experiment [17]: probe aLefty2 binding to arrayed compounds – biochemical, biotinylated probe, 635/667 nm fluorescence, primary screen (AID 1094).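 Note: score merges spot fluorescence near 667 nm with spot signal-to-noise ratio.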 Particulars: small-molecule microarray, higher = more signal.
For experiment [18], the system named is Noggin (protein binding on small-molecule microarray). Description: small molecules binding Noggin protein – biochemical, 635/667 nm fluorescence, primary screen (AID 1095).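 Note: score merges 667 nm feature fluorescence with signal to noise over triplicate slides.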 The settings on record: 635 nm fluorescence, higher = more signal.
Experiment [19] deals with Neurogenic locus notch homolog protein 3 (Homo sapiens) (UniProt Q9UM47). The experiment can be described thus: small molecules binding NOTCH3 protein – biochemical, 635/667 nm fluorescence, primary screen (AID 1096). Particulars: small-molecule microarray, 635 nm fluorescence, higher = more signal.
A short description of experiment [20]: probe aEGFR binding to arrayed compounds – biochemical, biotinylated probe, 635/667 nm fluorescence, primary screen (AID 1097).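 Note: probe is a biotinylated anti-EGFR antibody binding compounds printed on slides; score combines fluorescence near 667 nm and signal to noise of each spot.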 The settings on record: small-molecule microarray, higher = more signal.

SMILES strings stand for the structures. Several values for one entry are separate records, joined by “and”; a condition that tells them apart may be missing. Equal entries are not always repeated. Activity calls are given as the source filed them.

Sequence of Neurogenic locus notch homolog protein 2 (Homo sapiens) (Q04721 whole entry, looked up, canonical isoform): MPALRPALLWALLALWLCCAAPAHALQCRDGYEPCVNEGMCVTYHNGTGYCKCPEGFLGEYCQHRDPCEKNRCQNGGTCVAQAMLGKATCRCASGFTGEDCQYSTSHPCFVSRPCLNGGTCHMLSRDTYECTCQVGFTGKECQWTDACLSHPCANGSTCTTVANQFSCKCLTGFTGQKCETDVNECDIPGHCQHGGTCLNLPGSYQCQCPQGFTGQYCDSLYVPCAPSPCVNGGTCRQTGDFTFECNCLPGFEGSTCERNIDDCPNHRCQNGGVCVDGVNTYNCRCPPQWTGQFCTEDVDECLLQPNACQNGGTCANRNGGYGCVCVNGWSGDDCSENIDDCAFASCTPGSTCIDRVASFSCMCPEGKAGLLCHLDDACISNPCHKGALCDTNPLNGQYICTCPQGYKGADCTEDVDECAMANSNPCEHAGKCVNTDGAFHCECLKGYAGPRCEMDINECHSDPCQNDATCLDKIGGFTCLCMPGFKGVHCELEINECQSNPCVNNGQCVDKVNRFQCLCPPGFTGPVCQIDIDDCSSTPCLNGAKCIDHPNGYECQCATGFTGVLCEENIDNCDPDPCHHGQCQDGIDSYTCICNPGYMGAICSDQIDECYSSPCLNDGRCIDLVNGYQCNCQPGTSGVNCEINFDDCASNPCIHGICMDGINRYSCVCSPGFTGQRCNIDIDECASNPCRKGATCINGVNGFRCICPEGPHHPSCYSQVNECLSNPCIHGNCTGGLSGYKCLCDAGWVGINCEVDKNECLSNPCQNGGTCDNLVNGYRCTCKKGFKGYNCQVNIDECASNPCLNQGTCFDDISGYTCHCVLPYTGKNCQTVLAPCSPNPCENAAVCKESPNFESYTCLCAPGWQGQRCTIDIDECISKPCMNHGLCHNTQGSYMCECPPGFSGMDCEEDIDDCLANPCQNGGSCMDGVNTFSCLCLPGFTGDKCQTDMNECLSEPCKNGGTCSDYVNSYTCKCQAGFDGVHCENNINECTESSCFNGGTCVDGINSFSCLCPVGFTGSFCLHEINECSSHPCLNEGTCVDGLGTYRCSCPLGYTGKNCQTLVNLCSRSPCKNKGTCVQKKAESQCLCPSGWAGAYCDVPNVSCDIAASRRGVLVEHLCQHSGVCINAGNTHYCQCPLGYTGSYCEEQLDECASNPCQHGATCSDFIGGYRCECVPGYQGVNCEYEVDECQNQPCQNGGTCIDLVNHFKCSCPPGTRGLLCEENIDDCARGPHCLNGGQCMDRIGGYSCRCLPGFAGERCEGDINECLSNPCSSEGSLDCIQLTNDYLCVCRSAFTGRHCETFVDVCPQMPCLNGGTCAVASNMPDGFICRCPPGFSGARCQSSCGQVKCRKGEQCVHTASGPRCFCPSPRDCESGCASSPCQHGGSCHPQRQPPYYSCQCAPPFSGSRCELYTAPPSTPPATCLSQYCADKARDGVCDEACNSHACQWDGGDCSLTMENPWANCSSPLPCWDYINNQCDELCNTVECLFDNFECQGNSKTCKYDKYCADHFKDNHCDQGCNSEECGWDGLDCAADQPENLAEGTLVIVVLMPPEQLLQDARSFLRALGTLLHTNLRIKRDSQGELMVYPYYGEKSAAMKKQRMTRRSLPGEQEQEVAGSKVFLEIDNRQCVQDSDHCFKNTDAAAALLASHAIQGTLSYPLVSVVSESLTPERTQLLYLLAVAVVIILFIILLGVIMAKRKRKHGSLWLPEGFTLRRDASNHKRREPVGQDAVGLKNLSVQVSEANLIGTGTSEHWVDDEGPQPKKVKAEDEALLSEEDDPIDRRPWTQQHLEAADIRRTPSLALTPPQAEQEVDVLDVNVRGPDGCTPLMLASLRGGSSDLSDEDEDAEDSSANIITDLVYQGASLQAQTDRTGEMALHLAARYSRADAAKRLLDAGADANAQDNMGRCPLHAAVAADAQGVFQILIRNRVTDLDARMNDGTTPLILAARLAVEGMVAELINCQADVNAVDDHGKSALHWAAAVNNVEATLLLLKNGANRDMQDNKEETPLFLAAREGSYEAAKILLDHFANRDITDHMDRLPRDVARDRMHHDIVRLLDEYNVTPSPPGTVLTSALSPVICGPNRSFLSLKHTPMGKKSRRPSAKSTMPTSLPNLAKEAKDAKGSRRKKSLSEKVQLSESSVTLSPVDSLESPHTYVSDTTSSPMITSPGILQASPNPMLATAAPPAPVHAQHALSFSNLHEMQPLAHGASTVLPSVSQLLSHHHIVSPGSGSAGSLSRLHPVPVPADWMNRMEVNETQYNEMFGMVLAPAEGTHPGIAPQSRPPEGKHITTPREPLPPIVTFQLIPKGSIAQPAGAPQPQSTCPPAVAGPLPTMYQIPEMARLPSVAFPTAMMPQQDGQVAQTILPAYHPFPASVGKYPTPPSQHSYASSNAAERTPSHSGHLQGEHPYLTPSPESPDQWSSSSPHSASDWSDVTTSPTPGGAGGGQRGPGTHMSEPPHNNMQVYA
Sequence of Torsin-1A-interacting protein 2 (Homo sapiens) (Q8NFQ8 whole entry, looked up): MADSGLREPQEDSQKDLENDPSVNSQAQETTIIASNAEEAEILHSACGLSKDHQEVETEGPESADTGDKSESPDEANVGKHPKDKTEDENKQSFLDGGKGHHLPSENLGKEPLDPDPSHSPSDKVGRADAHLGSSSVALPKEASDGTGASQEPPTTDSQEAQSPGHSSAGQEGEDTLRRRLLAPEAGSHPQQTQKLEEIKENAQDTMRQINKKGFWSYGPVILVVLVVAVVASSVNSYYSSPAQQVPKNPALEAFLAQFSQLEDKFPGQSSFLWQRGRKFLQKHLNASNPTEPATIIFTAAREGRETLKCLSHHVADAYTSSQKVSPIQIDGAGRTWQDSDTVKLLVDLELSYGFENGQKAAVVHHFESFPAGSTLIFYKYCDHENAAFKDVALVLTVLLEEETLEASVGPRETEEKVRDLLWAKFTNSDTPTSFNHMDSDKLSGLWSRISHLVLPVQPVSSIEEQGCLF
Sequence of Pro-neuregulin-1, membrane-bound isoform (Homo sapiens) (Q02297 whole entry, looked up, the tested form may be a part, canonical isoform): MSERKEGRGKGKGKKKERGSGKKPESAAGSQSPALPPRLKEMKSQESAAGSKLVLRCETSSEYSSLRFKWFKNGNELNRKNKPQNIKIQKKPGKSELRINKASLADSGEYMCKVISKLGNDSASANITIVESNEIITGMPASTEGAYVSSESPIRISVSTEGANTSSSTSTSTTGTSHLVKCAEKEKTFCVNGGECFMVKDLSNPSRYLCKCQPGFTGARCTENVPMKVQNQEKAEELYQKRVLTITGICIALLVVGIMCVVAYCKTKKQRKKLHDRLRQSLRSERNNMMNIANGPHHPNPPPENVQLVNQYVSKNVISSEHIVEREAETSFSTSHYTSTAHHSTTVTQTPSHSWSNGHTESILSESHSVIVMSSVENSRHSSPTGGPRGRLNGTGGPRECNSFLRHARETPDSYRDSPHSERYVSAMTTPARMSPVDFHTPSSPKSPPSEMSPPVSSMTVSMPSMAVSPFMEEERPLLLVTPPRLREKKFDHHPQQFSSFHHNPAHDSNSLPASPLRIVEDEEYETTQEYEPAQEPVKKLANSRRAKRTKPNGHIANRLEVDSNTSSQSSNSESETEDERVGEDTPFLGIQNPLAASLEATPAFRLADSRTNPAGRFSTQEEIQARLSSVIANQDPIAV

For `C=CCN(Cc1ccccc1)C(=O)C1N(c2ccc(CCO)cc2)C(=O)C2C(C(=O)O)C3C=CC21O3` (stereo not given), the composite z-score in [1] is 1.72 and 0.902; in experiment [2], -0.723 and -0.963; in experiment [3], -0.194 and -0.19; in experiment [4] it was -0.362 and -0.749; in experiment [5], -2.7 and -2.66; in [6], 0.191 and -0.96. Besides, the composite z-score in experiment [7] was 0.161 and -0.559; in experiment [9], -1.44 and -0.907; in experiment [10], -0.0994 and -0.431; in experiment [11] it was -1.64 and -0.655; in [15] it was -0.933 and -1.02; in experiment [17], 0.0395 and 0.0834. Also, the composite z-score in [18] was -2.88 and -1.99; in experiment [19], -1.35 and -1.12; in experiment [20], -0.418 and -0.305. The z-score in [8] is 2.4 (inactive) and 1.24 (inactive); in experiment [12], 0.774 (inactive) and -0.721 (inactive); in experiment [13], -0.455 (inactive) and 0.116 (inactive); in [14], 0.599 (inactive) and -1.29 (inactive); in experiment [16] it was 1.12 (inactive) and 2.04 (inactive).

For `C=CCN(Cc1ccccc1)C(=O)C1N(CCOCCO)C(=O)C2C(C(=O)O)C3C=CC21O3` (stereo not given), the composite z-score in experiment [1] is 1.75 and 1.34; in experiment [2], -1.1 and -1.84; in [3], -0.309 and -0.27; in experiment [4], -2.7 and -1.09; in experiment [5], -2.27 and -1.42; in experiment [6] it was 1.27 and 0.866. Moreover, the composite z-score in experiment [7] is 0.731 and 0.433; in experiment [9], -1.06 and -1.03; in experiment [10], -0.423 and -0.362; in experiment [11] it was -0.576 and -0.797; in experiment [15], 3.27 and 2.73; in experiment [17], 0.22 and 0.141. Besides, the composite z-score in experiment [18] was -3.1 and -1.88; in experiment [19] it was -0.74 and -0.734; in [20] it was -0.323 and -0.278. Besides, the z-score in experiment [8] was -0.91 (inactive) and -0.244 (inactive); in experiment [12], -1.93 (inactive) and 0.844 (inactive); in experiment [13], -1.52 (inactive) and -0.0833 (inactive); in experiment [14] it was -1.25 (inactive) and 0.225 (inactive); in [16], 2.42 (inactive) and 1.4 (inactive).

As to `Cc1ccc(S(=O)(=O)N[C@H]2COC(=O)[C@@H](C)COC(=O)[C@H](C)NC(=O)CC=C[C@H]2C)cc1`, the composite z-score is -0.574 in experiment [1]; 1.03 in [2]; -0.116 in [3]; 0.604 in [4]; 0.192 in experiment [5]; -0.476 in experiment [6]. For the same molecule, the composite z-score was -0.132 in experiment [7]; -0.154 in [9]; -0.0618 in [10]; 0.277 in experiment [11]; -0.487 in experiment [15]; -0.121 in experiment [17]. In addition, the composite z-score in experiment [18] is 1.17; in [19] it was 0.646; in experiment [20], -0.0862. Moreover, the z-score is 0.691 (inactive) in [8]; -0.0016 (inactive) in [12]; -0.838 (inactive) in experiment [13]; -0.351 (inactive) in experiment [14]; 0.147 (inactive) in [16].

With `C=CCN(C(=O)C1N(c2c(Cl)cccc2CO)C(=O)C2C(C(=O)O)C3C=CC21O3)C(C)(C)C` (stereo not given), the composite z-score in experiment [1] is -0.933 and 1.87; in experiment [2], -1.67 and -0.997; in experiment [3], -0.238 and -0.0459; in [4] it was -0.782 and -0.419; in [5], -0.872 and -1.15; in experiment [6], 0.0516 and -0.736. In addition, the composite z-score is 0.0868 and -0.844 in experiment [7]; -0.347 and -0.422 in [9]; -1.01 and 0.51 in experiment [10]; -0.17 and -0.656 in experiment [11]; 0.893 and -1.28 in [15]; -0.359 and -0.152 in experiment [17]. In addition, the composite z-score is -1.7 and -1.45 in experiment [18]; -0.873 and -0.616 in experiment [19]; -0.403 and -0.366 in [20]. Further, the z-score in [8] is 0.756 (inactive) and -1.07 (inactive); in experiment [12], 0.61 (inactive) and -1.92 (inactive); in experiment [13], 0.857 (inactive) and -1.43 (inactive); in experiment [14], -0.509 (inactive) and -0.74 (inactive); in experiment [16], 2.58 (inactive) and 1.44 (inactive).
